A selection: hits, their analogues and other compounds. The true share with any hit is near 3.1%.
ATG4B inh = blocks human ATG4B protease cleavage of LC3 substrate. Q9Y4P1. ATG4B cleavage of LC3-PLA2, NBD-HPC fluorescence, 1 h. inhibition, % at 8.33 µM. 340,000 tested, 0.51% active; in the data active means inhibition above about 40%
Calb FLC = affects C. albicans growth with fluconazole; growth inhibition, % (concentration not given with the values); C. albicans CaCi-2 (fluconazole-resistant clinical isolate) + fluconazole, Alamar Blue growth, 48 h; AID 1979; 300,000 tested, 0.57% active;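 active means growth inhibition above about 58% in most replicates, limit read from the data, passing the limit was not always enough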;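 further: all wells also contain fluconazole at 8 µg/ml as a sub-toxic cotreatment; 0% = median of DMSO wells and 100% = median of geldanamycin control wells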
NadD inh = NadD (S. aureus) enzyme inhibition; AID 602399; inhibition, % at 20 µM; purified NadD enzyme, colorimetric absorbance read-out; 360,000 tested, 0.78% active; in the data active means inhibition above about 26%
Mot1-301 SUMO = inhibitors of SUMOylation pathway: yeast Mot1-301 growth rescue; S. cerevisiae Mot1-301 growth rescue, ATP luminescence, 38.5C; percent above DMSO median, 100 means doubled; growth rescue, % at 18.8 µM; 320,000 tested, 1% active;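 active means every valid replicate shows activation above 250% relative to neutral control wells; inactive means the rest, any valid replicate at or below 250%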;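 further: OY570 slx delta 5 strain wells were the positive control but not used for scaling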
FAS TE block = FAS thioesterase (human) inhibition; P49327; recombinant FAS-TE, OMFH fluorogenic substrate, fluorescence endpoint; inhibition, % at 15 µM; 360,000 tested, 0.67% active; AID 602261;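 active means compounds whose normalised, plate-corrected inhibition of enzyme fluorescence in the single-dose primary screen is 50% or more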;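 further: 0% = DMSO with enzyme and 100% = substrate without enzyme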
Mot1 SUMO dose = yeast SUMO pathway inhibition in dose response; shares compounds with Mot1-301 SUMO; S. cerevisiae Mot1-301 galactose growth, ATP luminescence, 24 h; -100 = growth of slx-deleted rescue strain; growth activity, percent, % at 42 µM; 2,300 tested, under 10 active; AID 493004;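 active means Signal drops as the depositor expects, and the fitted half-maximal dose is no more than ten times the top valid tested dose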;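 further: more negative values mean stronger growth rescue toward the control strain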
The depositor's hits bear a star; . = no result shown; + = active, no number; [ ] = remark or other dose.

SMILES	ATG4B inh	Calb FLC	NadD inh	Mot1-301 SUMO	FAS TE block	Mot1 SUMO dose
O=C1CC(C(=O)N2CCc3ccccc32)CN1c1ccccc1 (configuration not stated)	-3.7	1.1	-2.0	9.2	2.9	.
COc1ccc(NC(=O)CN(C)C(=O)c2cccc(S(=O)(=O)Nc3ccccc3Cl)c2)cc1	0.0	-7.9	-4.1	108.5	-4.3	.
O=c1c2ccccc2ncn1Cc1ccc(Cl)cc1	-12.8	-10.7	2.9	987.5*	1.6	0.3
CC(=O)NC(CCc1ccc(Cl)c(Cl)c1)c1cccc(O)c(=O)c1 (configuration not stated)	.	.	3.8	.	2.0	.
CCOC(=O)C(C)(C)Sc1nc2c(cnn2-c2ccc(C)cc2)c(=O)[nH]1	-18.6	-2.1	6.8	372.7*	-0.7	0.7
O=C(O)C1C2C=CC(C2)C1C(=O)Nc1ccc2c(c1)OCCO2 (configuration not stated)	0.1	-6.9	1.9	7.4	-6.0	.
Cc1ccc(C(=O)/C=C/c2ccc(-c3ccccc3[N+](=O)[O-])o2)cc1	3.2	4.7	16.1	490.6*	7.1	-0.7
Cc1cc(C)cc(C(=O)N2CCC3(CC2)NCCc2[nH]cnc23)c1	-3.1	-5.1	4.8	395.7*	-6.4	0.2
CN1CCN(CC(=O)N2c3ccccc3C(=O)Nc3cccnc32)CC1	.	.	.	+	.	0.1
CN(C)c1ccc(NC(=O)CSc2nc(N)c(C(=O)Nc3ccc(N(C)C)cc3)s2)cc1	-6.0	3.7	29.3	465.7*	0.0	0.2
O=C(CN1C(=O)NC2(CCCC2)C1=O)NCc1ccc(Cl)cc1	-7.4	.	-4.6	-7.4	-2.9	.
COc1ccc(C(=O)COC(=O)c2cc(=O)c3ccccc3o2)cc1	5.5	.	-4.8	-2.9	-3.5	.
COc1ccc(-c2csc(NC(=O)CS(=O)(=O)c3ccc(F)cc3)n2)cc1OC	-9.8	-1.7	4.7	555.2*	1.3	-0.3
CC1(Cc2ccc(S(C)(=O)=O)cc2)C(=O)Nc2ccc(Cl)cc21 (configuration not stated)	.	.	0.9	.	-5.5	.
Cc1cc(NS(=O)(=O)c2ccc(NC(=O)CCCOc3cccc(C)c3C)cc2)no1	-4.2	-4.2	-6.8	1.2	-3.3	.
O=c1c2ccccc2ncn1Cc1ccc2c(c1)OCO2	4.8	2.3	-0.2	427.7*	-0.1	0.6
CCCCN(C)C(=O)c1cc2c(Cl)nc3ccccc3c2s1	-9.6	16.4	-7.6	433.1*	17.4	-0.4
Cc1ccc(SCCNC(=O)CN2C(=O)c3ccccc3S2(=O)=O)cc1	-14.1	-5.5	-4.3	397.8*	-2.0	-0.2
CCCC(=O)Oc1c(S(=O)(=O)c2ccc(C)cc2)c(C)nn1C(C)(C)C	5.9	7.2	-8.4	635.5*	10.8	-1.0
COc1ccc(-n2c(SCC(=O)NCC3CCCO3)nc3c(c2=O)SCC3)cc1OC (configuration not stated)	-9.1	-0.3	0.3	672.0*	-8.5	-0.4
CCCCC(=O)NCCc1ccc(S(N)(=O)=O)cc1	-6.9	-9.5	-5.0	+	-8.5	-0.3
OCC[C@@H]1C[C@H](O)[C@@H](O)[C@]2(CCc3ccccc3CO2)O1	12.1	4.5	-2.2	751.2*	-14.3	-0.2
CCOC(=O)C(=NC1CCS(=O)(=O)C1)NNc1ccccc1Cl (configuration not stated)	-3.1	-8.7	0.3	164.9	3.3	.
CCOC(=O)C1CCN(Cc2ccc(OCc3ccccc3)cc2)CC1	1.9	-21.6	-0.8	554.9*	5.1	-0.9
CCCNCc1cc(OCC)c(OCC(N)=O)cc1Br	2.9	.	-6.4	765.5*	-6.2	0.5
SMILES	ATG4B inh	Calb FLC	NadD inh	Mot1-301 SUMO	FAS TE block	Mot1 SUMO dose
NC(=S)Nc1cccc2cccnc12	-2.9	24.7	-8.7	-10.1	-6.1	.
C=CCN(C(=O)CNC(=O)c1ccco1)C(C(=O)NC1CCCCC1)c1ccccc1 (configuration not stated)	-6.1	5.9	-1.7	737.0*	-3.2	0.0
COc1ccc(NC(=O)CN2C(=O)c3ccccc3S2(=O)=O)cc1OC	-3.5	5.0	-3.4	403.5*	-7.9	0.2
COc1ccc(OC)c(-c2cc(C(=O)Nc3c(C)nn(Cc4ccccc4Cl)c3C)no2)c1	38.5	11.5	9.5	570.9*	22.7	0.2
CCCNC(=O)[C@H](Cc1c[nH]c2ccccc12)NC(=O)c1ccccc1Cl	1.8	3.3	-4.9	.	-6.5	.
Cc1ccc(C(=O)NC(Cc2c[nH]c3ccccc23)C(=O)O)o1 (configuration not stated)	-2.0	-3.8	-4.4	+	-8.4	-0.4
COc1ccc(-c2[nH]ncc2CNCCn2cccn2)c(F)c1	6.1	-0.9	-3.6	+	-6.4	-0.2
Cc1cc(C)n(CCCNC(=O)CN(C)S(=O)(=O)c2ccc(Cl)cc2)n1	1.2	3.0	-6.8	816.9*	-6.9	-0.1
O=C(Cc1ccccc1)NC1CCSc2ccccc21 (configuration not stated)	-6.0	-6.7	4.0	0.2	1.1	.
FC(F)(F)c1cccc(-c2ccc(/C=N/Nc3nncc(-c4ccccc4)n3)o2)c1	-3.4	-3.7	0.8	.	7.2	.
CCC(=O)N1CCN(c2nc3ccccc3s2)CC1	-2.5	1.7	0.8	542.5	-7.8	.
Cn1cccc1/C=C1\SC(=S)N(NC(=O)c2ccccc2O)C1=O	8.6	45.8	1.1	304.2	-4.9	.
COC(=O)CSC1=C(C#N)C(c2ccc3c(c2)OCO3)C2=C(CCCC2=O)N1 (configuration not stated)	2.5	11.2	-1.7	-0.5	-0.6	.
CC(=O)O[C@H]1[C@H](O)[C@H](Oc2c(O)c(C)c3c4c2[C@@H](C)CC[C@@H]4[C@@H](C)C[C@H]3C=C(C)C)O[C@@H](C)[C@H]1O	-4.7	.	-5.9	.	22.2	.
CCN(CC)S(=O)(=O)c1ccc(S(=O)(=O)N2CCC(C(=O)NC3CCN(Cc4ccccc4)CC3)CC2)cc1	-0.8	-15.4	-2.4	633.5*	-10.2	0.0
O=C1CC(N2CCC(c3nc4ccccc4o3)CC2)C(=O)N1 (configuration not stated)	-4.7	-4.7	-0.2	3.0	-2.1	.
CC(C)(C)c1ccc(S(=O)(=O)N2CCN(C(=O)C3CCC3)CC2)cc1	-0.7	-4.1	-2.9	2.2	12.7	.
C=C1CCc2c([nH]c3ccc(OCC(C)C)cc23)C1=O	0.8	3.9	-4.5	-24.3	6.9	.
CN=C1SC(CC(=O)Nc2sc3c(c2C#N)CCCC3)C(=O)N1C (configuration not stated)	-6.9	2.8	-0.4	364.2*	2.7	0.2
COc1ccc(C(Nc2ccccn2)c2c(NC(=O)c3ccco3)sc(C)c2C)cc1 (configuration not stated)	-0.1	13.7	11.6	-10.1	31.7	.
COCCN1C(=O)/C(=C/c2cc3c(cc2Br)OCO3)NC1=S	1.2	-1.5	2.9	602.9*	4.8	-0.6
CCN(CC)S(=O)(=O)c1ccc(C2=NOC3(C2)N(C)c2ccccc2C3(C)C)cc1 (configuration not stated)	-1.0	4.2	-2.5	-12.5	49.9	.
CC(=O)Nc1ccc(S(=O)(=O)NNC(=S)NCc2ccco2)cc1	9.6	1.8	3.3	-7.5	-6.8	.

Source: PubChem BioAssay (several laboratories)
